Measured values reported in PubChem BioAssay AID686978 (National Center for Advancing Translational Sciences (NCATS), 2013).
About 64,000 (15%) of roughly 420,000 compounds were called active. About 27% were inconclusive and are not listed. Only a sample is shown. A number with no mark means an inactive call. Calls come from the whole dose curve; as a rule, active = well fitted inhibition curve with a large enough effect; inconclusive = small, poorly fitted or top-dose-only effect; inactive = flat fitted curve, though single readings scatter.

Assay: qHTS for Inhibitors of human tyrosyl-DNA phosphodiesterase 1 (TDP1): qHTS in cells in absence of CPT; note: nearly all actives have a fitted effect of over 55% in size
Conditions: DT40 Tdp1-/- hTDP1 cells, no CPT, ATP luminescence, 48 h; activity change, negative = growth inhibition: at 46.2 µM (top of the series)
Outline: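 No-CPT arm: Tdp1-/-;hTDP1 DT40 cells (400/well) plus compounds, incubated ≥48 hr at 37 °C. Readout CellTiter-Glo luminescence.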
% is set by controls: 0 for no effect and ±100 for the full control effect; potency is the fitted concentration of half-maximal effect.

| SMILES | activity change, negative = growth inhibition [%] | Potency |
| --- | --- | --- |
| CC1(C)C(=O)Nc2ccccc2N1C(=O)COC(=O)Cn1cnc2ccccc2c1=O | -10.5 |  |
| O=C1c2ccccc2C(O)N1Cc1ccccc1 (stereo unspecified) | 11.4 |  |
| CSc1ccc(CN2CCC2(C)C(=O)NCc2ccccc2Br)cc1 (stereo unspecified) |  | 23.1 µM (active) |
| COC(=O)C(C)n1cnc2c(nnn2-c2cccc(Cl)c2)c1=O (stereo unspecified) | -2.72 |  |
| NC(=O)C1(N2CCCCC2)CCN(C(=O)c2ccc(C#Cc3ccccc3)o2)CC1 | -29.5 |  |
| Cc1nn(C)cc1C(=O)NNC(=S)Nc1ccc(Cl)cc1 | -3.84 |  |
| O=C(NCCc1c[nH]c2ccc(Cl)cc12)c1ccc([N+](=O)[O-])cc1 |  | inactive |
| CCOC(=O)C1CCN(C(=O)COc2cc(C)c(Br)c(C)c2)CC1 | -22.3 |  |
| Cc1ccccc1CSc1nnc(-c2ccccn2)n1N | -17.6 |  |
| COC(=O)c1sc(-c2ccc(C(C)(C)C)cc2)cc1NC(=O)/C=C/C(=O)O |  | 4.61 µM (active) |
| c1ccc(C2CNCc3c2ccc2ccccc32)cc1 (stereo unspecified) |  | 16.4 µM (active) |
| Cc1ccc(NC(=O)Cc2nc(COC(=O)C(C)NS(=O)(=O)c3ccc(C)cc3)cs2)cc1 (stereo unspecified) | -26.5 |  |
| CC1=NN(C(C)C)C(=O)C1 | -12.2 |  |
| CCOc1ccc(C(=O)COC(=O)c2ccc(-n3cnnn3)cc2)cc1 | 7.34 |  |
| OCC[C@H]1C[C@@H](O)[C@H](O)[C@]2(OCCCc3ccccc32)O1 | -26.6 |  |
| O=C(NCc1cn2ccsc2n1)Nc1ccc(Cl)cc1 | -20.7 |  |
| CC(C)(C)S(=O)(=O)c1ccccc1-c1noc(-c2ccccc2)c1C(N)=O | 4.59 |  |
| Cc1ccccc1S(=O)(=O)N1[C@@H](c2cccc(Cl)c2)C(C(=O)OC(C)(C)C)=CC[C@H]1c1ccc(Cl)cc1 |  | 16.4 µM (active) |
| O=C(Nc1cccc(Cl)c1)c1cncn1-c1ccc(F)cc1 | -3.19 |  |
| COc1cccc2cc(S(=O)(=O)c3ccc(C)cc3)/c(=N/NS(=O)(=O)c3ccc(C)cc3)oc12 | -3.29 |  |
| CCOc1ccc(C)cc1S(=O)(=O)NC1CCCCCC1 | 10.5 |  |
| CC(C)Oc1ccc(C(CC(=O)N2CCOCC2)C(C)C)cc1 (stereo unspecified) | 13.9 |  |
| Cc1noc(C)c1NC(=O)Nc1ccc2c(c1)C(=O)N([C@H](C)CO)C[C@H](C)[C@@H](CN(C)S(=O)(=O)c1cn(C)cn1)O2 | -2.48 |  |

| SMILES | activity change, negative = growth inhibition [%] | Potency |
| --- | --- | --- |
| Cc1ccc(/C=C2\SC(=S)N(CCC(=O)Nc3ccc(O)cc3)C2=O)cc1 | -12.5 |  |
| Cc1cccc(NC(=O)CSc2nc(-c3ccco3)cc(C(F)(F)F)n2)c1C |  | 9.2 µM (active) |
| CCCCC(=O)Nc1ccc2c(c1)C(=O)NC2=O | -19.1 |  |
| CCOC(=O)N1CCN(c2c(NCCCN3CCCC(C)C3)c(=O)c2=O)CC1 (stereo unspecified) | -4.27 |  |
| COc1ccc2nc(N3C(=O)C(O)=C(C(=O)c4ccco4)C3c3ccco3)sc2c1 (stereo unspecified) | -10.9 |  |
| CCOc1ncccc1C(=O)N(C)CC(=O)Nc1ccc(F)cc1 | -0.0857 |  |
| CCOc1ccccc1CNC(=O)C1CCCN(S(=O)(=O)c2ccc3c(ccn3C)c2)C1 (stereo unspecified) |  | 16.4 µM (active) |
| Cc1ccc(-c2nc(=N)sn2Cc2ccccc2)cc1 |  | 4.47 µM (active) |
| COc1ccc(C(=O)c2oc3ccccc3c2NC(=O)COc2cccc(C)c2)cc1 | -5.81 |  |
| CCCSc1ncccc1C(=O)O | -17.2 |  |
| O=C(c1c(F)cccc1F)N1CCN(c2ncc(Br)cn2)CC1 | -26.9 |  |
| CC1(C)CC(=O)C=C(N2CCCC2)C1 | -1.76 |  |
| COc1cccc(OCc2cc(C(=O)N3CCN(C(=O)c4ccco4)CC3)no2)c1 | -24.7 |  |
| CCOc1ccc(CCNC(=O)Cn2nc(CC)n3c(cc4sc(CC)cc43)c2=O)cc1OCC | -19.3 |  |
| Cc1cc(C)c(C#N)c(SCS(=O)c2ccc(C(C)(C)C)cc2)n1 (stereo unspecified) | -24.8 |  |
| CN(C)/C(=N\OC(=O)c1ccccc1)c1nonc1N | -6.06 |  |
| CC(OC(=O)c1cc2ccccc2o1)C(=O)Nc1ccc(N2CCOCC2)cc1 (stereo unspecified) | -12.7 |  |
| CS(=O)(=O)N(CC(=O)NC1CCCC1)Cc1ccc(F)cc1 | -6.2 |  |
| CCOC(=O)c1cnc(COc2ccccc2Cl)[nH]c1=O | -9.74 |  |
| O=C(CSc1nnc(Nc2ccccc2)s1)Nc1cccnc1Cl | 6.65 |  |
| Cc1ccc(Nc2nc(CSc3nnnn3-c3ccccc3)cc(=O)[nH]2)cc1 |  | 18.4 µM (active) |
| CC1CCCN(S(=O)(=O)c2ccc(-c3ccc(=O)[nH]n3)o2)C1 (stereo unspecified) | -8.44 |  |
| O=C(Nc1c(C(=O)N2CCN(c3ccc(F)cc3)CC2)oc2ccccc12)c1ccco1 |  | 18.4 µM (active) |

| SMILES | activity change, negative = growth inhibition [%] | Potency |
| --- | --- | --- |
| CSc1ccc(/C=N/NC(=O)c2cccc(Cl)c2)cc1 | 6.76 |  |
| Cc1cccc(N2CCN(c3c(CN4CCCC4)c(=O)oc4ccccc34)CC2)c1C | 5.73 |  |
| CC(C)C12CN3CC(C(C)C)(CN(C1)C3c1ccc(OCc3ccccc3)cc1)C2=O (stereo unspecified) | 1.91 |  |
| CCNC(=O)CC1C(=O)N(c2ccc(F)cc2)C(=O)N1CCc1sccc1C (stereo unspecified) | -13.8 |  |
| COC(C[C@@H](O)[C@H](C)[C@H](O)COCc1ccccc1)OC | -1.03 |  |
| COc1ccccc1-c1cc2nc(C)c(CCC(=O)NC3CCCCC3)c(C)n2n1 | -19.4 |  |
| CN1CCN(NC(=O)Nc2ccc(Br)cc2)CC1 | 8.78 |  |
| CCC(C)C(=O)Nc1ccccc1N1CCN(c2ccc(F)cc2)CC1 (stereo unspecified) |  | 20.6 µM (active) |
| CCOc1ccc(/C=N/NC(=O)CSc2ccccn2)cc1O | -21 |  |
| CCC1CCCCN1C(=S)NC(=O)c1ccco1 (stereo unspecified) | -15.4 |  |
| O=C(CCC(=O)n1ncc2ccccc21)NCc1ccccc1Cl | 3.3 |  |
| COc1ccc(Cc2nc3ccc(C(=O)NCc4ccccc4C)cc3o2)cc1 |  | 8.2 µM (active) |
| O=S(=O)(ON(c1ccccc1)S(=O)(=O)c1ccccc1)c1ccccc1 | -27.9 |  |
| CCSc1nc(O)c(C(c2cccc(OC)c2)c2c(O)nc(SCC)[nH]c2=O)c(=O)[nH]1 | -1.04 |  |
| O=C(O)CCC(=O)N(Cc1ccco1)c1nc(-c2ccccc2)cs1 | 1.02 |  |
| CC1(Oc2ccccc2-c2ccno2)CCN(Cc2ccc(-c3ccccc3)o2)C1 (stereo unspecified) |  | 23.1 µM (active) |
| FC(F)(F)c1ccc(-c2cccc3c2C2CC3CCN2Cc2ccccc2)cc1 (stereo unspecified) |  | 13 µM (active) |
| O=C(NC(Cc1ccccc1)C(=O)N1CCCC(C(F)(F)F)C1)c1ccccc1 (stereo unspecified) | -7.09 |  |
| Cc1ccc(C)c(NC(=O)COC(=O)c2nn(C)c(=O)c3ccccc23)c1 | 8.08 |  |
| COc1ccc(NS(=O)(=O)c2cc(NC(=O)c3ccc(S(=O)(=O)N(C)C)cc3)ccc2N2CCOCC2)cc1 | -17.8 |  |
| Cc1ccc(NC(=O)CSc2nnc(CNC(=O)c3ccccc3F)o2)cc1 | -1.98 |  |
| Cc1ccccc1CN1C(=O)CSCC1(C)C(=O)Nc1c(C)cccc1C (stereo unspecified) | -2.46 |  |
| O=C(Nc1ccc(N2CCN(C(=O)c3cccs3)CC2)cc1)c1cccnc1Cl | 1.55 |  |

| SMILES | activity change, negative = growth inhibition [%] | Potency |
| --- | --- | --- |
| COC(=O)COc1cccc2c(=O)n(CC(=O)NCCc3ccc(OC)c(OC)c3)ccc12 | -6.18 |  |
| O=C(Nc1ccc2nc(SCC(=O)N3CCCc4ccccc43)sc2c1)c1ccc(F)cc1 |  | 2.91 µM (active) |
| N#Cc1ccc(/C=C2\CCn3c2nc2cc(C(=O)O)ccc2c3=O)cc1 | -11.7 |  |
| COc1cc(OC)c(C(=O)OCC(=O)N2CC(=O)Nc3ccccc32)cc1OC | 12.3 |  |
| O=C(NCCCNC(=O)NC1CCCCC1)NC1CCCCC1 | -15.5 |  |
| NC(=O)C[n+]1cccc(C(N)=O)c1 | 3.03 |  |
| O=[N+]([O-])c1ccc(N2CCN(S(=O)(=O)c3ccccc3)CC2)cc1N1CCc2ccccc2C1 | -4.16 |  |
| COc1cc(OC)c(-n2c(C)cc(C=O)c2C)cc1Cl | -14.2 |  |
| Cn1c2ccccc2c(=O)c2c(O)cccc21 | -24.6 |  |
| Cc1ccc(NS(=O)(=O)c2ccc3c(c2)CC(=O)N3)cc1Cl | -18.8 |  |
| Nc1nnc2c(C(F)(F)F)nc3ccccc3n12 | -21.9 |  |
| CSc1ncc(Cl)c(C(=O)Nc2ccc(S(=O)(=O)N3CCCC(C)C3)cc2)n1 (stereo unspecified) |  | 14.6 µM (active) |
| Cc1cccc(C)c1NC(=O)N1CC(C)OC(C)C1 (stereo unspecified) | 19.8 |  |
| Nc1ccccc1SCc1cc([N+](=O)[O-])cc2c1OCOC2 | -24.8 |  |
| CCOC(=O)C1=CC[C@@H](c2ccncc2)N(S(=O)(=O)c2ccc(C)cc2)C1 |  | 23.1 µM (active) |
| COc1ccc(CNS(=O)(=O)c2ccc(-c3cnc(C4CC4)o3)cc2)cc1 |  | 13 µM (active) |
| O=C(N/N=C/c1c(Cl)[nH]c2ccccc12)c1sc2ccccc2c1Cl |  | 13 µM (active) |
| O=[N+]([O-])c1cc2ccccc2nc1-c1ccccc1 | -22.5 |  |
| COc1cccc(NC(=O)N2CCCC2C(=O)NC2CCCCC2)c1 (stereo unspecified) | -3.39 |  |
| CC/C(=N\NC(=O)c1c(C)nc2ccccn12)c1ccc(Cl)cc1 | -28.9 |  |
| COc1ccc(OC)c(C2N(c3ccccn3)C(=O)C3CCCN32)c1 (stereo unspecified) | -5.04 |  |
| COCC1CCCN(C(=O)c2ccc3oc(C(C)C)nc3c2)C1 (stereo unspecified) | 6.37 |  |
| Cc1cc(OCCCCOc2ccc(C#N)cc2)ccc1[N+](=O)[O-] |  | 8.2 µM (active) |

| SMILES | activity change, negative = growth inhibition [%] | Potency |
| --- | --- | --- |
| Clc1ccc(Cl)c(Oc2ccc(Oc3nc(Cl)ccc3Cl)cc2)n1 | -14.1 |  |
| COc1ccc(NC(=O)CSc2nc(N)c(-c3ccccc3)c(=O)[nH]2)cc1 | 3.54 |  |
| CC1Cc2[nH][nH]c(=O)c2C(C2CCCC2)O1 (stereo unspecified) | -27.8 |  |
| CN(C)S(=O)(=O)c1ccc(N/C=C(\[N+](=O)[O-])S(=O)(=O)c2ccccc2)cc1 | -20.4 |  |
| CCCC[C@@H]1CN=C(N)N1CCc1cccc(F)c1 |  | 5.8 µM (active) |
| CN(CC(=O)Nc1cccc2c1CCCC2)S(=O)(=O)c1ccc(Cl)cc1 | -24.1 |  |
| Cc1ccc(CNC(=O)Cn2cnc3c(NCc4ccccc4)ncnc32)o1 |  | 8.2 µM (active) |
| Cc1ccc(C)c(OCCC(=O)OCC(=O)c2ccc3c(c2)NC(=O)CO3)c1 | 4.85 |  |
| O=C(COC(=O)Cc1ccc(Br)cc1)Nc1ccc(N2CCOCC2)cc1 | 10 |  |
| O=c1c(-c2ccc(F)cc2)nc2cnc(N3CCOCC3)nc2n1-c1ccccc1 | 0.857 |  |
| Cc1nn(-c2ccccc2)c(Cl)c1C(=O)Nc1ccccc1 | -11.2 |  |
| CCC(=O)Nc1c(C(=O)N2CCN(c3ccc(F)cc3)CC2)oc2ccccc12 |  | 25.9 µM (active) |
| Cc1nn(-c2ccccc2)c(CC(C)(C)C(=O)O)c1C(=O)O | -4.67 |  |
| CSc1ncccc1C(=O)OCc1ccc(Br)cc1 | -0.34 |  |
| COc1cc(-c2cc3n(C)c(C)c(CCC(=O)Nc4ccc(F)cc4)c(=O)n3n2)cc(OC)c1OC | -24 |  |
| Cc1cc(=O)oc2c1ccc1ccccc12 | 10.2 |  |
| O=C(Nc1cc(S(=O)(=O)N2CCOCC2)ccc1N1CCOCC1)c1c(F)cccc1Cl | -28.8 |  |
| CCOC(=O)C1CCCN(C(=O)Cn2ncc3c(C)n(Cc4ccc(F)cc4)c(C)c3c2=O)C1 (stereo unspecified) |  | 16.4 µM (active) |
| CCOC(=O)c1cccnc1NC(=O)c1ccncc1 | 7.91 |  |
